From PubChem BioAssay (Tox21)
Records with an inconclusive call do not appear. Activity calls are given as the source filed them. Calls follow the shape of the dose curve; as a rule, active = well fitted cell-killing curve with a large enough effect in the repeat runs; inconclusive = weak or mixed curves, or effect the other way; inactive = flat fitted curve, though single readings scatter.

assay: qHTS assay to identify small molecule antagonists of the estrogen receptor alpha (ER-alpha) signaling pathway using the BG1 cell line in the presence of 0.1 nM 17-beta-estradiol - cell viability counter screen (AID 1259241); settings: VM7Luc4E2 (BG1) viability, CellTiter-Fluor protease, 22 h, 0.1 nM estradiol agonist added; series mostly up to 92.4 µM; activity change, negative = cytotoxicity: at the top concentration; also: nearly all actives have a fitted effect of over 40% in size
Excerpt: National Center for Advancing Translational Sciences [NCATS]
NIH Chemical Genomics Center [NCGC]
U.S. Environmental Protection Agency [EPA]
National Institutes of Environmental Health Sciences [NIEHS]
National Toxicology Program [NTP]
U.S. Food and Drug Administration [FDA]
Estrogen receptor (ER), a member of the nuclear hormone receptor plays an important role in development, metabolic homeostasis and reproduction. Two subtypes of ER, ER-alpha and ER-beta, have similar expression patterns with some uniqueness in both types. Endocrine disrupting chemicals (EDCs) and their interactions with steroid hormone receptors like ER causes disruption of normal endocrine function. Therefore, it is important to understand the effect of environmental chemicals in ER signaling pathway. For identifying ER antagonists, VM7Luc4E2 cell line was used to screen against Tox21 compound libraries.
VM7Luc4E2 cell line (provided by Denison MS, University of California) endogenously express full-length ER-alpha and is stably transfected with a plasmid containing four estrogen responsive elements (ERE) upstream of a luciferase reporter gene. The current screening for identification of ER-alpha inhibitors against Tox21 compound libraries used lower concentration (0.1 nM) of 17beta-Estradiol as a stimulator. The cytotoxicity of the Tox21 compound libraries against VM7Luc4E2 cell line was tested by measuring live-cell protease activity using CellTiter-Fluor assay in the same wells.
Tox21 Assay Protocol Summary:
VM7Luc4E2 cells were cultured in phenol red free assay medium containing 10% charcoal stripped FBS for 5 days prior to the assay. The cells were dispensed at 4,000 cells/well in 4 uL of assay medium into white wall/solid-bottom 1536-well plates (Corning Life Sciences, Corning, NY) using a Multidrop Combi (ThermoFisher Scientific, Waltham, MA) dispenser. After the assay plates were incubated at 37C and 5% CO2 for 24 hr, 23 nL of compounds dissolved in DMSO, positive controls or DMSO only was transferred to the assay plates by a Pintool station (Kalypsys, San Diego, CA). The transfer of compounds was followed by the addition of 1 uL of 0.1 nM (final concentration) agonist (17beta-Estradiol)/assay medium using a Flying Reagent Dispenser (FRD, Aurora Discovery, San Diego, CA). The plates were incubated at 37C and 5% CO2 for 22 hr. For cytotoxicity assay, 1 uL of CellTiter-Fluor reagent (Promega Corporation, Madison, WI) was added to each well using the FRD and after 30 min incubation at 37C and 5% CO2, The fluorescence intensity was measured using ViewLux plate reader (PerkinElmer, Shelton, CT).
% is scaled to controls: 0 for no effect and ±100 for the full control effect; potency is read from the fitted curve at half-maximal effect.

Compound	activity change, negative = cytotoxicity	Potency
C=CC(C)(C)O	-4.97% (inactive)	
Nc1cc([N+](=O)[O-])ccc1Cl	2.47% (inactive)	
CCCCCN=C(N)N/N=C/c1c[nH]c2ccc(OC)cc12		29.8 µM (active)
Oc1ccc(Cl)cc1C1CCCC1	0.0714% (inactive)	
CCc1cccc(CC)c1	1.18% (inactive)	
C=C1C(CCl)(CCl)C2(Cl)C(Cl)C(Cl)C1(Cl)C2(Cl)Cl (stereo not given)	-13.6% (inactive)	
O=C(CCCCCCCCc1cccnc1)N1CCC(C=C(c2ccccc2)c2ccccc2)CC1	-2.47% (inactive)	
c1ccc(-c2nc3ccccc3[nH]2)cc1	-20.6% (inactive)	
SC1CCCCC1	5.43% (inactive)	
CN(C/C=C/c1ccccc1)Cc1cccc2ccccc12	-12.4% [at 42.5 µM] (inactive)	
CC(C)=CCC[C@H](C)CC=O	-0.237% (inactive)	
ClC(c1ccccc1)(c1ccccc1)c1ccccc1	10.6% (inactive)	
C/C(=N\[Si](C)(C)C)O[Si](C)(C)C	-0.362% (inactive)	
CC(O)(c1ccc(Cl)cc1)c1ccc(Cl)cc1	0.0372% (inactive)	
CC(C)=NNC(N)=S	-9.66% (inactive)	
O=C1CCC/C=C\CCCCCCCCCC1	14.3% (inactive)	
Cc1ccc2sc3cccc(C)c3c2c1	-0.971% (inactive)	
CC1=C(/C=C/C(C)=C/C=C/C(C)=C\C(=O)O)C(C)(C)CCC1	-4.17% (inactive)	
O=C1OC(O)C(C(Cl)Cl)=C1Cl (stereo not given)	-1.65% (inactive)	
c1ccc2cc3c4ccccc4c4ccccc4c3cc2c1	0.151% (inactive)	

Compound	activity change, negative = cytotoxicity	Potency
O=C1OCc2ccccc21	-0.174% (inactive)	
C=CC(=O)OCC(Br)CBr (stereo not given)	-3.78% (inactive)	
[Cl][Eu]([Cl])[Cl]	7.88% (inactive)	
CN1CCN(CCCN2c3ccccc3Sc3ccc(Cl)cc32)CC1	-7.79% [at 42.5 µM] (inactive)	
c1ccc2c(c1)-c1ccc3ccc4cccc5cc-2c1c3c45	9.12% [at 42.5 µM] (inactive)	
CC1CCC(C(C)(C)O)CC1 (stereo not given)	-1.5% (inactive)	
C=Cc1ccc(O)c(OC)c1	-21.7% (inactive)	
CCc1cccc(C)c1N(C(=O)C(=O)O)C(C)COC (stereo not given)	1.45% (inactive)	
CCCCCCCCCCCCCCCCC(C(=O)O)C(O)(CC(=O)O)C(=O)O (stereo not given)	-2.64% [at 42.5 µM] (inactive)	
[Cl][Sc]([Cl])[Cl]	-2.74% (inactive)	
CCOc1nc(F)cc2nc(S(=O)(=O)Nc3c(Cl)cccc3C(=O)OC)nn12	2.8% (inactive)	
Cc1cccc2c1ccc1ccccc12	-2.4% (inactive)	
CC(C=O)c1ccccc1 (stereo not given)	-0.737% (inactive)	
C=C(C)CCO	-9.15% (inactive)	
O=C(NCc1ncc(C(F)(F)F)cc1Cl)c1c(Cl)cccc1Cl	1.32% (inactive)	
CCN(CC)c1ccc(C=O)c(O)c1	-4.14% (inactive)	
O=C1OC(=O)c2cc(-c3ccc4c(c3)C(=O)OC4=O)ccc21	-4.68% (inactive)	
CCC(=O)OC/C=C(\C)CCC=C(C)C	3.64% (inactive)	
NCc1ccco1	-10.3% (inactive)	
CCOc1ccc([N+](=O)[O-])cc1	1.54% (inactive)	
